Data taken from PubChem BioAssay (NCATS).
Records with an inconclusive call do not appear. The source made the active and inactive calls. The call rests on the fitted dose curve; in most records, active means well fitted cell-killing curve with a large enough effect; inconclusive means small, poorly fitted or top-dose-only effect, or effect the other way; inactive means flat fitted curve, though single readings scatter.

Experiment: Cell Viability - HUV-EC-C (AID 542);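 further: cells exposed to compound for 40 hours; nearly all actives have a fitted effect of over 35% in size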
Conditions: HUV-EC-C endothelial cell viability, qHTS; series mostly up to 92.2 µM; activity change, negative = cytotoxicity: at the top concentration
Summary of the method: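 Cells were seeded at 1000 per well and incubated 5 hr at 37 °C before compound addition. After 40 hr at 37 °C, CellTiter-Glo reagent was added for 20 min and luminescence read. AC50 values came from Hill-equation modelling.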
On the % scale 0 is the no-effect control and ±100 the full control effect; potency means the concentration at half of the fitted maximal effect.

SMILES | activity change, negative = cytotoxicity | Potency
CCCCCCc1ccc(-c2ccc(C#N)cc2)cc1 | 11.3% (inactive) | 
Nc1cnn([C@@H]2O[C@H](CO)[C@@H](O)[C@H]2O)c(=O)n1 | 9.69% (inactive) | 
CCCCCCCCOc1ccc(C(=O)O)cc1 | -6.47% (inactive) | 
Oc1c(Cl)cc(Cl)c(Cl)c1Cl | -0.508% (inactive) | 
CC(C)OCC1CO1 (stereo not given) | -5.24% (inactive) | 
C/C(Cl)=C/CCl | 7.03% (inactive) | 
CCCCNCC | 0.844% (inactive) | 
O=c1[nH]ncc2ccccc12 | -14.4% (inactive) | 
c1ccc(COCc2ccccc2)cc1 | -7.97% (inactive) | 
O=[N+]([O-])c1cccc(I)c1 | 5.47% (inactive) | 
Nc1ccc2c(c1)C(=O)c1ccccc1C2=O |  | 31.6 µM (active)
c1ccc2c(c1)ccc1ccccc12 | 6.24% (inactive) | 
Cc1ccc(C(=O)O)cc1[N+](=O)[O-] | 5.43% (inactive) | 
COc1ccc([N+](=O)[O-])cc1N | -13% (inactive) | 
OCC(CO)(CBr)CBr | -3.81% (inactive) | 
Nc1cc(C(=O)O)c(O)c(S(=O)(=O)O)c1 | 6.88% (inactive) | 
Oc1ccc2c(c1)OCO2 | 4.03% (inactive) | 
c1ccncc1 | 6.25% (inactive) | 
CC(=O)OC1CC(C)OC(C)O1 (stereo not given) | -1.11% (inactive) | 
O=C(OCc1ccccc1)c1ccccc1O | -6.15% (inactive) | 
C/C=C/C=C/C=O | -14.4% (inactive) | 
CCN(CC)c1ccc2c(C)cc(=O)oc2c1 | -11.1% (inactive) | 
c1c[nH]cn1 | -5.56% (inactive) | 
c1ccc(SCCSc2ccccc2)cc1 | 1.78% (inactive) | 
O=C(O)/C=C/c1ccc(/C=C/C(=O)O)cc1 | -8.68% (inactive) | 
CCCCOC(=O)COc1ccc(Cl)cc1Cl | 12.7% (inactive) | 
CC(=O)OC(C(=O)c1ccccc1)c1ccccc1 (stereo not given) | 3% (inactive) | 
CCCCCCN | -7.74% (inactive) | 
CC(=O)Nc1cccc(C)c1 | -0.737% (inactive) | 
CCC(Cl)CC(Cl)C(Cl)C(Cl)C(Cl)C(C)Cl (stereo not given) | 0.125% (inactive) | 
